# Only some compounds are listed: those with a hit (about 2.5% of all), similar ones and a draw of the others.
# Bst PK mod: alters activity of Bacillus stearothermophilus pyruvate kinase; actives 1.2% (n = 51,000); purified pyruvate kinase, luminescence ATP production; ribose 5-phosphate activator present at AC10; AID 361; Potency, µM; in the data active = potency below about 11 µM; inconclusive = mostly about 12 µM to 25 µM;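 the screen sought inhibitors and activators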;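 also: scaled between full activation by ribose 5 phosphate and full inhibition by luteolin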
# Luciferase inh: blocks Photinus pyralis firefly luciferase activity. Potency, µM (top dose mostly 57.1 µM), for the others: top-dose activity change, negative = inhibition, actives largely listed as inhibitors. AID 411. P08659. purified firefly luciferase, luminescence, 8 min. actives 2.2% (n = 72,000); active = well fitted inhibition curve with a large enough effect; inconclusive = small, poorly fitted or top-dose-only effect; also: nearly all actives have a fitted effect of over 40% in size
# Target sequence (P08659 whole entry, looked up): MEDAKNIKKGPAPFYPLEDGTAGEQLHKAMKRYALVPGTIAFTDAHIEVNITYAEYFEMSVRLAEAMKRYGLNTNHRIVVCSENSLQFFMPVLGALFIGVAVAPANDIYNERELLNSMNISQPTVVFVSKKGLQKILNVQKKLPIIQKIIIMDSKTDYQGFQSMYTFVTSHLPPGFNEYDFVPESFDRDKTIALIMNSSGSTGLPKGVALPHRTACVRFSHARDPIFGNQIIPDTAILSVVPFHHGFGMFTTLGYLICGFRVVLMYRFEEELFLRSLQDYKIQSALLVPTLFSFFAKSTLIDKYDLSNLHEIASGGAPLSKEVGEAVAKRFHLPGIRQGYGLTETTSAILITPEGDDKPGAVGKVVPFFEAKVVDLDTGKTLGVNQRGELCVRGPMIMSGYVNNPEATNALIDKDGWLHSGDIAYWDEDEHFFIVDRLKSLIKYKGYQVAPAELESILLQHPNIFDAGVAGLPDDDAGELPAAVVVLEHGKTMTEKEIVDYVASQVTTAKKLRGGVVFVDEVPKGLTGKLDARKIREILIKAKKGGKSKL
#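 Titration-based qHTS; buffer 50 mM imidazole pH 7.2, 50 mM KCl, 7 mM MgCl2, 10 uM ATP, 0.01% Tween 20, 0.05% BSA; luciferase/luciferin detector mix added after compound; 8 min, ambient; luminescence.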
# * hit, by the source's call; i = inactive; ? = inconclusive; / = not tested or not shown; [ ] = another dose, or the depositor's remark. Unless noted, % is scaled to controls: 0 for no effect and ±100 for the full control effect; potency is read from the fitted curve at half-maximal effect.
SMILES,Bst PK mod,Luciferase inh
CN(Cc1ccco1)c1ccnc(-c2ccccc2C(F)(F)F)n1,/,-1%[2.29 µM]
CCOc1ccc2c(O)csc2c1,/,4%
C[N+](C)(N)CCC[N+](C)(C)N,/,1%[11.4 µM]
c1ccc2c(c1)NC(c1ccncc1)n1c-2nc2ccccc21 (stereo not given),i,-29%[25.5 µM]
N#C/C=C1/NC(=O)c2ccccc2S1,i,1%
O=C(Nc1ccc(N2CCCC2)cc1)c1cccc(F)c1,?,3.2µM*
O=c1/c(=C/c2ccccn2)sc2nc3ccccc3n12,/,0.25µM*
CCOC(=O)N/N=C1/C[C@@H](O)[C@@H](O)[C@@H]2[C@H]3C(=O)N(c4ccc(F)cc4F)C(=O)[C@@H]3CC[C@H]12,/,0%[11.4 µM]
Cc1cc(=O)n2[nH]c(-c3ccc(Cl)cc3)cc2n1,?,16µM*
COc1cccc([C@@H]2Oc3ccc(OC)cc3/C(=N/O[C@@H](C)CN3CCCCc4nc(C)c(C)cc43)[C@@H]2O)c1,/,1%[11.4 µM]
NC(=O)c1ncn([C@@H]2O[C@@H](CO)[C@@H](O)[C@H]2O)c1O,/,-2%
COC(=O)c1c(-c2cccnc2)csc1NC(=O)c1cc(C)on1,?,13µM*
CN(C)Cc1cc(C(C)(C)C)cc(CNC2CCCCC2)c1O,/,3%[11.4 µM]
CC1=CC(C)(C)N=C(Nc2ccc(C)cc2)S1,>57,0%
O=c1[nH]c2ccccc2c2ccccc12,/,0%
OC[C@@H](O)[C@@H](O)[C@@H](O)[C@@H](O)c1nc2ccc(Cl)cc2[nH]1,/,2%[11.4 µM]
N#Cc1nc(-c2ccc(OCc3ccccc3)cc2)oc1NCCN1CCOCC1,4.5*,3%
Nc1c(OCC(=O)O)ccc2cc(S(=O)(=O)O)ccc12,/,-2%[11.4 µM]
NCCSCc1ccccc1Cl,/,0%[11.4 µM]
c1ccc(B2OC[C@@H]3OB(c4ccccc4)O[C@H]([C@@H]4COB(c5ccccc5)O4)[C@@H]3O2)cc1,/,1%[11.4 µM]
Cc1cc(C)cc(NC(=O)CSc2nnc(-c3ccccc3)n2N)c1,>57,4%
CC[C@H]1CC[C@H]2[C@@H]3CC=C4C[C@H](OC(C)=O)[C@@H](N)C[C@@]4(C)[C@H]3CC[C@@]12C,/,2%[11.4 µM]
c1ccc(CN2COc3c(ccc4c5c(ccc34)CN(Cc3ccccc3)CO5)C2)cc1,/,2%[11.4 µM]
Clc1ccc2nc(N3CCCCC3)sc2c1,i,?
Cn1cccc1C(=O)N1CCC2(CCCN(c3ccccn3)C2)CC1,/,0%[11.4 µM]
SMILES,Bst PK mod,Luciferase inh
O=C(Nc1ccc2c(c1)nc1n2CCSC1)c1ccccc1,?,10µM*
CCN(CC)c1ccc(NC(=O)c2ccccc2F)cc1,i,16µM*
Clc1ccc(CSCc2ccc(Cl)cc2Cl)c(Cl)c1,/,3%[11.4 µM]
CCOC(=O)c1c(NC(=O)c2ccc(Cl)s2)sc(C)c1C,/,0%
COc1ccc(-c2nc(C#N)c(N3CCOCC3)o2)cc1OC,/,-1%
COC(=O)c1cccc(Nc2cc(C)nc(-c3ccccc3O)n2)c1,>26,-2%[25.5 µM]
CCN(CC)c1ccc(NC(=O)c2ccco2)cc1,?,10µM*
C=CCNC(=O)c1ccc(OC)cc1OC,>57,0%
Cc1cc(=O)[nH]c(SC/C=C/c2ccccc2)n1,>57,-1%
Cc1cccc2cc3ccc4ccccc4c3cc12,/,-3%[11.4 µM]
Cc1cc(NCCCN2CCOCC2)n2ncc(-c3ccccc3)c2n1,/,13µM*
Cc1cc(Cl)cc(Cl)c1OCC(=O)NCc1ccco1,/,1%
O=C(Cc1coc2ccc3ccccc3c12)N1CCN(c2ncccn2)CC1,11*,-33%
Cc1cc(-c2cc(C)c(O)c(C(C)(C)C)c2)cc(C(C)(C)C)c1O,/,-2%[11.4 µM]
c1ccc2nc3c(nc2c1)sc1nc2ccccc2n13,?,-1%
Cc1cc(Cl)ccc1Nc1sc(C(=O)c2cc3cc(Cl)ccc3o2)c(N)c1C#N,/,2%[11.4 µM]
Nc1ncnc2c1nc(Sc1ccc(Cl)cc1)n2[C@@H]1O[C@H]2COP(=O)(O)O[C@@H]2[C@H]1O,/,4%
CC(C)C(=O)Nc1ccc2c(c1)nc1n2CCSC1,>57,-7%
Cc1c(-c2nc(N)nc(Nc3ccccc3)n2)oc2ccccc12,?,25µM*
COc1ccc2nc(NC(=O)C3CCN(S(=O)(=O)c4cccc5nsnc45)CC3)sc2c1,3*,-2%
CC(C)(C)c1ccc(C(=O)/C=C2\NC(=O)CS2)cc1,3.3*,2.5µM*
N#CC(=C1CCCC1)c1nc(-c2ccccc2O)cs1,7.7*,13µM*
c1ccc2sc(-c3ccc4c(c3)OCO4)nc2c1,/,1.6µM*
NC(=O)c1ccccc1-c1nc(-c2ccccc2)no1,/,-27%
COc1ccccc1OC[C@H](O)CN1CCN(CC(=O)Nc2c(C)cccc2C)CC1,/,0%
SMILES,Bst PK mod,Luciferase inh
O[C@@H](c1cc(-c2ccccc2)nc2c1ccc1ccccc12)[C@@H]1CCCCN1,/,1%[11.4 µM]
O=C(c1ccccc1)c1ccc(N2CCNCC2)cc1,>57,-2%
O=C(CN1CCC(c2nc3ccccc3[nH]2)CC1)Nc1ccc2c(c1)OCO2,>57,-2%
NC(=O)c1ccsc1NC(=O)COc1ccccc1,i,20µM*
CCCOC(=O)c1ccc(Nc2cc(C)nc3ncnn23)cc1,11*,1%
CCCc1cc(C(=O)Nc2cccc(Cl)c2)no1,/,16µM*
COc1ccc(C(CNC(=O)COc2ccccc2C#N)N2CCOCC2)cc1 (stereo not given),>57,1%
COc1ccc(-c2nnc(Nc3nc4c(OC)cccc4s3)o2)cc1,>57,10µM*
O=C(O)C1C(C(=O)O)C(C(=O)O)C1C(=O)O (stereo not given),/,1%[11.4 µM]
COc1ccc(-c2csc(C3=C(O)CN(Cc4ccc(S(N)(=O)=O)cc4)C3=N)n2)cc1OC,>57,-4%
O=C1c2ccccc2C(=O)C1c1ccc2ccccc2n1,1.1*,0.79µM*
CCc1cc2c(nc1CC)CCN(CC/C(C)=N/O[C@@H]1O[C@H](COC(C)=O)[C@H](OC(C)=O)[C@H](OC(C)=O)[C@H]1OC(C)=O)C2,/,-1%[11.4 µM]
COc1ccc(-c2nc3nc(C)c(Cc4ccccc4)c(=O)n3[nH]2)cc1,>57,-6%
Clc1ccccc1-c1nnc2sc(-c3ccccn3)nn12,>57,-2%
N.N.O=C(O)C1(C(=O)O)CCC1.[Pt],/,-10%
N[C@H]1[C@@H](C(=O)O)[C@H]2C=C[C@H]1C2,/,3%[11.4 µM]
COc1ccc(C(=O)c2c[nH]c3ccccc23)cc1,/,10µM*
O=C1C=CC2=C3c4cc(O)c(O)cc4C[C@@]3(O)COC2=C1O,/,-11%[11.4 µM]
Cn1c(=O)c(CCc2ccccc2)nc2cnc(N3CCNCC3)nc21,/,-8%[11.4 µM]
O=C(c1ccccc1)c1ccc(N2CCCC2)cc1,/,13µM*
CCN(CC)c1ccc(NC(=O)c2ccco2)c(C)c1,>57,-3%
COc1ccc(OC)c(Nc2nc(N)nc(-c3cc4ccccc4o3)n2)c1,>57,-3%
O=C(Nc1nc(-c2cccs2)cs1)c1ccc(Cl)s1,/,-15%
Cc1cc(NC(=O)c2ccc3c(c2)OCCO3)no1,3*,2µM*
CCOC(=O)c1c(C)n(C)c2ccc(O)c(S(=O)(=O)c3ccccc3)c12,10*,-2%[25.5 µM]
